HCMV inh – human cytomegalovirus inhibition | HFF cells, HCMV-luciferase reporter, 72 h; active compounds read low | activity change, negative = inhibition, % at 57.5 µM | 4.5% of 410,000 active | AID 1259415; in the data active = activity change below about -60%; inconclusive = no clear call, values can overlap the other calls; inactive = above about -39%; note: % is set by controls: 0 for no effect and ±100 for the full control effect
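Cell-based, HFFs, 1000 cells/well, 16 h 37C; cpds in DMSO + HCMV-luc, MOI 1 PFU/cell; 72 h 37C; OneGlo luminescence after 5 min RT; norm. to buffer vs Salinomycin 10uM.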
CHX counter – affects cycloheximide protein synthesis inhibition readout, counter-screen; 12% of 300,000 active; cell reporter, cycloheximide protein synthesis inhibition counterscreen; max response, %; in the data active = max response mostly above about 13%, no sharp cut-off; inactive = mostly below about 14%; note: read at 38.3 µM for the half of the compounds with a filed dose; 0% is about no effect
Shiga inhibitor – blocks Shiga toxin action in Vero cells | 9.2% of 290,000 active | inhibition, % at 38.7 µM | Vero cells, Shiga toxin protein synthesis inhibition reporter; in the data active = inhibition mostly above about 28%, no sharp cut-off; inactive = mostly below about 43%; note: 0% is about no effect
Pf growth 96h – inhibits malaria parasite growth, 96 h; AID 504834; P. falciparum luciferase reporter growth, 96 h; Potency, µM (series often up to 28.7 µM), inactives show at the highest dose activity change, negative = inhibition, hits mostly inhibitors; 6.9% of 320,000 active; note: potency is the fitted concentration of half-maximal effect; % is set by controls: 0 for no effect and ±100 for the full control effect
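Cell-based qHTS: luciferase-tagged P. falciparum in erythrocytes (2% hematocrit, 0.05% parasitemia final) incubated with compounds for 96 hours, 37 C, 5% CO2; luciferase detection reagent then added and luminescence measured.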
Pf growth 48h – P. falciparum growth inhibition at 48 hours (one generation); Potency, µM (series often up to 28.7 µM), without a hit: at the top dose activity change, negative = inhibition, most hits filed as inhibitors; P. falciparum luciferase growth in erythrocytes, 48 h; 5.9% of 310,000 active; note: potency is the fitted concentration of half-maximal effect; % is set by controls: 0 for no effect and ±100 for the full control effect
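Firefly luciferase activity from engineered P. falciparum reports growth; inhibitors lower the luminescent signal. Cultures contained 2% hematocrit erythrocytes at 0.1% final parasitemia.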
* marks the source's active call; other numbers are inactive results; ? = inconclusive; / = no result given; [ ] = another dose, or the depositor's remark. Sampled rows, rich in hits. Any-hit rate of the full collection: about 20%. Unless noted, calls come from the whole dose curve; as a rule, active = well fitted inhibition curve with a large enough effect; inconclusive = small, poorly fitted or top-dose-only effect, or another doubt; inactive = no such curve, though single readings can be large or run the other way.

SMILES | HCMV inh | CHX counter | Shiga inhibitor | Pf growth 96h | Pf growth 48h
CN(C)S(=O)(=O)c1ccc2c(c1)nc(CCC(=O)Nc1ccc3c(c1)OCO3)n2C | 45 | 9.6* | 48* | ? | ?
Cc1nn(C)c(C)c1Nc1ccc(N2C(=O)C3CC=CCC3C2=O)cc1[N+](=O)[O-] (centres undefined) | -18 | 2 | -10 | 17% | -8%
COc1ccc(-c2csc(NS(=O)(=O)c3ccc([N+](=O)[O-])cc3)n2)cc1 | -25 | -5 | 1 | ? | 11%
Cc1ccccc1C(=O)N1CCC(C(=O)Nc2ccc(C)c(S(=O)(=O)N3CCCCC3)c2)CC1 | 0 | / | / | ? | 13µM*
CC1CCCCN1S(=O)(=O)c1ccc(C(=O)Nc2sccc2C(N)=O)cc1 (centres undefined) | -38 | 56* | 60* | 9.3µM* | 9.3µM*
Cn1ccs/c1=N\C(=O)Nc1cccc(Cl)c1 | 57 | 42* | 71* | 208% | 154%
CC(=O)Nc1ccccc1C(=O)C(=O)Nc1ccc(C(=O)N2CCOCC2)cc1 | 30 | 7 | 10 | -20% | 81%
CCc1cnc2c(c1SCC(=O)NCc1ccccc1)c(=O)n(C)c(=O)n2C | 7 | / | / | / | /
CCCCCC(=O)Nc1nc2ccccc2[nH]1 | 31 | 32* | 62* | 95% | 345%
Cc1csc(SCC(=O)Nc2ccccc2)n1 | 7 | 11* | 66* | 8% | 0%
CCOC(=O)C1=C(CN2CCN(c3ccc(C)cc3C)CC2)NC(=O)NC1c1ccc(OC)cc1 (centres undefined) | -82* | / | / | / | /
Cc1cc(C)c(S(=O)(=O)Nc2ccc(N(C)C)cc2)c(C)c1-n1cnnn1 | -28 | 43* | 76* | 1% | 25%
O=C(NCc1ccco1)c1ccccc1-c1nc(-c2ccc(F)cc2)no1 | -2 | 12 | 20 | 42% | 22%
CCN(CCn1cccn1)C(=O)c1ccc(OC2CCN(C(=O)COC)CC2)cc1 | 25 | 21* | 33 | ? | 3%
COc1ccc(-c2nnc(-c3ccc(C)cc3)o2)cc1 | 13 | 19* | 82* | -3% | 104%
CC(C)(C)C(=O)Nc1cc2c3c(c1)CCN3C(=O)CC2 | 0 | -2 | 10 | 30% | 0%
CCOC(=O)c1c(C)[nH]c(C)c1S(=O)(=O)NCC(=O)N1CCN(c2ccccc2OC)CC1 | -4 | / | / | / | /
CCC1CCCCN1S(=O)(=O)c1cc(C(=O)Nc2ccc(C)c(F)c2)ccc1F (centres undefined) | -91* | / | / | / | /
CCc1cc2c(C)cc(C)cc2nc1SCC(=O)Nc1cc(C)on1 | -4 | -3 | -6 | -5% | -8%
CCOc1ccc(Cl)cc1-c1cc(C(=O)Nc2ccc(OC)nc2)[nH]n1 | -16 | / | / | / | /
CCOC(=O)c1ccc(NC(=O)COC)cc1 | 54 | 11* | 35* | 15µM* | 48%
Cc1ccc(S(=O)(=O)N2CCOCC2)cc1NC(=O)CNc1ccccc1N1CCCC1=O | -6 | / | / | ? | 9.3µM*
CC(=O)Nc1cccc(NC(=O)c2ccc(S(=O)(=O)NCc3ccco3)cc2)c1 | -1 | / | / | / | /
CC(C)(C)c1ccc(OCC(=O)O/N=C(\N)c2ccncc2)cc1 | 10 | / | / | / | /
CC(=O)c1ccc(NC(=O)CSc2nc(N3CCOCC3)nc(N3CCOCC3)n2)cc1 | 52 | 42* | 62* | 16% | ?
SMILES | HCMV inh | CHX counter | Shiga inhibitor | Pf growth 96h | Pf growth 48h
Cc1ccc(C(=O)c2oc3ccccc3c2NC(=O)c2cc(=O)c3ccccc3o2)cc1 | -26 | / | / | / | /
CCc1cccc(C)c1NC(=O)CN1C(=O)c2ccccc2Sc2ncccc21 | -18 | / | / | / | /
CCCCCCOC(=O)Sc1nc2ccccc2o1 | -17 | 29* | 43* | 78% | /
CC(C)(C)C1CCc2nc(NC(=O)Cc3ccccc3)sc2C1 (centres undefined) | 56 | / | / | / | /
CC(=O)c1cccc(NC(=O)C2CCN(S(=O)(=O)c3ccc4c(c3)CCCN4C(C)=O)CC2)c1 | -17 | / | / | / | /
C/C(=N\NC(=O)c1ccc(N/N=C(\C)c2ccncc2)cc1)c1ccncc1 | -39 | 8 | -13 | ? | -4%
O=C(C[n+]1ccccc1)N/N=C/c1cc(Br)ccc1F | -99* | / | / | ? | -27%
CCCn1c(SCC(=O)NCc2ccc3c(c2)OCO3)n[nH]c1=O | -21 | / | / | -30% | -28%
COc1cccc(NC(=O)Cn2cc(C#N)c3ccccc32)c1 | ? | -2 | 10 | 67% | 15µM*
COc1cccc(OCc2nnc(SCC(=O)OC3CCCCC3)n2C)c1 | 0 | -4 | -16 | 17% | ?
CCc1cccc(NC(=O)CSc2ncccc2C(=O)Oc2ccccc2Cl)c1 | 39 | -3 | -4 | / | /
CC(=O)Nc1nc2c(F)cccc2s1 | 20 | / | / | / | /
COc1ccc(OC2C(=O)N(c3ccc(C)c(C)c3)C2c2ccc(OC)c(OC)c2)cc1 (centres undefined) | ? | -3 | -16 | ? | 9.3µM*
Cc1cccc(NC(=S)Nc2ccc(Oc3ccccc3)cc2)n1 | -61* | 7 | 8 | 9.3µM* | -4%
COc1ccc(NC(=O)CSc2nc3c(c(=O)n(C)c(=O)n3C)n2C)c(OC)c1 | 22 | 3 | -6 | -18% | -17%
CCOC(=O)C1CCCCN1Cc1ccc(C(F)(F)F)cc1 (centres undefined) | -3 | -4 | -10 | 9.3µM* | /
O=C1CSC(c2cccnc2)N1c1ccccc1 (centres undefined) | 39 | 3 | 8 | -5% | 135%
O=C(CSc1ccc(F)cc1)Nc1ccc(Br)cc1 | 16 | 47* | 67* | 17%[5.75 µM] | 74%
CCOc1ccc(NC(=O)N(Cc2c[nH]c3ccccc23)C2CCCCC2)cc1 | 62 | / | / | / | /
COc1cccc(C2CC(c3ccc(Br)cc3)=NN2C(=O)c2ccncc2)c1OC (centres undefined) | -11 | 5 | 42 | ? | 12µM*
CC(OC(=O)CCCN=C1NS(=O)(=O)c2ccccc21)C(=O)Nc1ccccc1F (centres undefined) | -7 | / | / | 12% | 4%
O=C(CSc1nc2ccc(NC(=O)c3ccccc3C(=O)O)cc2s1)Nc1ccc(F)c([N+](=O)[O-])c1 | 28 | 25 | 30* | 115% | 1%
CC(CC(=O)Nc1ccc(S(=O)(=O)N2CCOCC2)cc1)c1ccccc1 (centres undefined) | -16 | -3 | 2 | 9% | 3.3µM*
CC(=O)c1ccc(NS(=O)(=O)c2cccc(S(=O)(=O)c3ccc(Cl)cc3)c2)cc1 | 57 | / | / | / | /
CC(C)(C)C1CCc2c(sc(NC(=O)CSc3ncn[nH]3)c2C#N)C1 (centres undefined) | -20 | 14* | 21 | -22% | -27%
O=C(NC1CCCCC1)C(c1cccs1)N(Cc1cccs1)C(=O)c1ccco1 (centres undefined) | ? | 8 | -18 | / | 15µM*
CNc1cncc(-c2c(OC)cccc2OC)n1 | -103* | / | / | / | /
O=C(OCC(=O)N1CCCC1)c1cccs1 | -11 | 42* | 72* | 5% | 26%
